Laboratory results published in PubChem BioAssay (Tox21).
“And” between values parts separate entries of the source, which are not always exact repeats. Equal entries are not always repeated. Results filed as inconclusive are left out. Where a call stands in place of a potency, no number is given. Where a structure was tested more than once in an assay, its records may differ in their call. The source made the active and inactive calls. Unless noted, calls follow the shape of the dose curve; as a rule, active = well fitted curve in the direction sought with a large enough effect in the repeat runs; inconclusive = weak or mixed curves; inactive = no such curve, though single readings can be large; an effect the other way counts as inactive or inconclusive.

What was measured:
[1] = A CellTox Green Cytotoxicity Assay to monitor cytotoxicity in HepG2 cells - 8 hour (AID 1224890); also: nearly all actives have a fitted effect of over 45% in size; also: potency is read from the fitted curve at half-maximal effect
In short: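 Continuous culture of HepG2 cells with a membrane-impermeant DNA dye; rising fluorescence marks dead cells. Compound exposure lasted up to 40 h at 37 C, with reads every 8 h from 0 h.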

[2] = qHTS assay to identify small molecule antagonists of the estrogen receptor alpha (ER-alpha) signaling pathway using the BG1 cell line in the presence of 0.1 nM 17-beta-estradiol - cell viability counter screen (AID 1259241); also: nearly all actives have a fitted effect of over 40% in size
In short: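 Cytotoxicity counter-screen: live-cell protease activity measured by fluorescence (30 min reagent step) in the same wells. Cells were VM7Luc4E2 with endogenous ER-alpha and ERE-driven luciferase, treated 22 hr at 37C alongside 0.1 nM 17beta-estradiol final.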

[3] = qHTS assay to identify small molecule antagonists of the androgen receptor (AR) signaling pathway using the MDA cell line in the presence of 0.5 nM R1881 - cell viability counter screen (AID 1259242); also: nearly all actives have a fitted effect of over 45% in size; also: potency is read from the fitted curve at half-maximal effect
In short: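 Fluorescence from CellTiter-Fluor, which reports protease activity of live cells, was read 30 min after reagent addition to MDA-kb2 cells that had been incubated 16 hr with compound and 0.5 nM R1881.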

[4] = qHTS assay to identify small molecule phospholipidosis (PLD) inducers (AID 1259344; active = well fitted curve in the direction sought with a large enough effect; an effect the other way counts as inactive or inconclusive)
In short: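 HepG2 cells grown on collagen I take up LipidTOX Red while exposed to compound for 24 h; after fixation they are imaged at 20x and pit metrics are extracted.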

[5] = qHTS assay to identify small molecule HDAC inhibitors (AID 1259364); also: nearly all actives have a fitted effect of over 45% in size; also: potency is read from the fitted curve at half-maximal effect
In short: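 Endogenous HDAC class I/II activity was measured in wild-type HCT-116 cells by HDAC-Glo luminescence after 2 h compound treatment.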

[6] = qHTS assay to identify small molecule HDAC inhibitors - cell viability counter screen (AID 1259365); also: series mostly up to about 92 µM; nearly all actives have a fitted effect of over 50% in size
In short: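 CellTiter-Glo luminescence (30 min, room temperature) reported viability after a 2 h compound exposure at 37 C. Cells: wild-type HCT-116, 1,500 per well, seeded the night before.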

[7] = qHTS assay to identify small molecule agonists of the sonic hedgehog signaling (Shh) pathway - cell viability counter screen (AID 1259366); also: nearly all actives have a fitted effect of over 50% in size; also: potency is read from the fitted curve at half-maximal effect
In short: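 Cytotoxicity counter screen: CellTiter-Fluor reagent added after 23 h compound exposure, then 1 h at 37C and fluorescence read. Cells were 3T3 Gli1-Luc, seeded 2,000 per well and dosed 4 h post-plating.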

[8] = qHTS assay to identify small molecule antagonists of the sonic hedgehog signaling (Shh) pathway - cell viability counter screen (AID 1259367); also: nearly all actives have a fitted effect of over 55% in size; also: potency is read from the fitted curve at half-maximal effect
In short: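 After a 4 hr settling period, 3T3 Gli1-Luc cells were treated with DMSO-dissolved chemicals and conditioned medium, kept 24 hr at 37C in 5% CO2, and assayed for viability by CellTiter-Fluor fluorescence following 1 hr reagent incubation.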

[9] = qHTS assay to identify small molecule agonists of the sonic hedgehog signaling (Shh) pathway (AID 1259368; calls by dose curve;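 also: NIH/3T3-derived 3T3Gli1-Luc cells carrying a stable Gli1-driven firefly luciferase reporter; series mostly up to about 92 µM; nearly all actives have a fitted effect of over 15% in size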)
In short: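 Luminescent signal was taken as a measure of Gli1-controlled luciferase expression in stably transfected NIH/3T3-derived cells that had been treated for 24 hr with compounds delivered in DMSO.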

[10] = qHTS assay to identify small molecule antagonists of the sonic hedgehog signaling (Shh) pathway (AID 1259369; calls by dose curve; also: nearly all actives have a fitted effect of over 45% in size; also: potency is read from the fitted curve at half-maximal effect)
In short: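 Screening used 3T3Gli1-Luc cells at 2,000 per well, compounds delivered in DMSO, and conditioned medium as agonist stimulus; plates incubated 24hr at 37 C and 5% CO2 before a 30min luciferase step.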

[11] = biological target: Estrogen receptor beta (Homo sapiens) (UniProt Q92731); assay: qHTS assay to identify small molecule agonists of the estrogen receptor beta (ER-beta) signaling pathway (AID 1259377; active = well fitted activation curve with a large enough effect in the signal ratio in the repeat runs, not every such curve was filed as active; the % refers to the signal ratio)
Estrogen receptor beta (Homo sapiens), sequence (Q92731 whole entry, looked up): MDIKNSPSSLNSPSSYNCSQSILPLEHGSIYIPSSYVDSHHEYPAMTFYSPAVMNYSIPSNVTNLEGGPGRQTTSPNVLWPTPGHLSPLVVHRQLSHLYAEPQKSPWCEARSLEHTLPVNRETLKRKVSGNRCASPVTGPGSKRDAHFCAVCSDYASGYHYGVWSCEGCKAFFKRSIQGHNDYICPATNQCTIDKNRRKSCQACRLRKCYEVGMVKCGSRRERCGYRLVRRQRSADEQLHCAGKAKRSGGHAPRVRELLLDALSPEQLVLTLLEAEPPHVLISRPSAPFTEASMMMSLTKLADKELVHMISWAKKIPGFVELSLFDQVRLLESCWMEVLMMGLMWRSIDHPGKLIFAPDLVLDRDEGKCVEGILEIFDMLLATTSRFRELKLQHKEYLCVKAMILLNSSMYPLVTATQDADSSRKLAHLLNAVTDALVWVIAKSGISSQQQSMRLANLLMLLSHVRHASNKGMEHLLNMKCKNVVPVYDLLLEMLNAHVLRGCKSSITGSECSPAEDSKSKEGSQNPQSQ
In short: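 Ratiometric beta-lactamase FRET read-out came after 2 h substrate loading at room temperature. It followed 16 h compound treatment at 37C of GripTite HEK293T cells carrying a UAS-bla reporter, plated in 2% charcoal-stripped FBS medium.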

[12] = biological target: Estrogen receptor beta (Homo sapiens) (UniProt Q92731); assay: qHTS assay to identify small molecule antagonists of the estrogen receptor beta (ER-beta) signaling pathway (AID 1259378; active = well fitted inhibition curve with a large enough effect in the signal ratio in the repeat runs, not every such curve was filed as active; the % refers to the signal ratio; also: potency is read from the fitted curve at half-maximal effect)
In short: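 ER-beta-UAS-bla HEK293T (GripTite) cells in 2% charcoal-stripped FBS medium were preincubated 6 hr at 37C, dosed with compound, then stimulated with 1 nM E2 (final) for 16 hr; beta-lactamase reporter read by B/G FRET fluorescence after 2 hr substrate loading.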

[13] = qHTS assay to identify small molecule agonists of the androgen receptor (AR) signaling pathway in the presence of an antagonist - cell viability counter screen (AID 1259379); also: nearly all actives have a fitted effect of over 25% in size; also: potency is read from the fitted curve at half-maximal effect;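 as to activity change, negative = cytotoxicity: MDA-kb2 human breast cancer cells carrying an MMTV luciferase reporter; series mostly up to about 92 µM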
In short: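 In MDA-kb2 cells (human breast carcinoma, MMTV-luciferase), compounds at 15 concentrations plus 3.0uM nilutamide; 16 hr, 37C, 0% CO2; CellTiter-Fluor fluorescence read for viability.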

[14] = qHTS assay to identify small molecule agonists of the estrogen receptor beta (ER-beta) signaling pathway - cell viability counter screen (AID 1259380); also: nearly all actives have a fitted effect of over 30% in size; also: potency is read from the fitted curve at half-maximal effect
In short: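 Viability of ER-beta-UAS-bla HEK293T cells was determined by CellTiter-Glo luminescence following 16 hr treatment with test compounds at 37C.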

[15] = qHTS assay to identify small molecule antagonists of the estrogen receptor beta (ER-beta) signaling pathway - cell viability counter screen (AID 1259382); also: nearly all actives have a fitted effect of over 55% in size; also: potency is read from the fitted curve at half-maximal effect; as to activity change, negative = cytotoxicity: series mostly up to about 92 µM
In short: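 Tox21 10K library tested in qHTS format on ER-beta-bla HEK293T cells stimulated with 1nM E2; 16 hr treatment at 37C. Same-well CellTiter-Glo luminescence served as the cell viability measure.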

[16] = qHTS assay to identify small molecule agonists or antagonists of the thyroid stimulating hormone receptor (TSHR) signaling pathway - wild type cell line counter screen (AID 1259384; calls by dose curve)
In short: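 Wild-type HEK293 cells were plated 18 h at 37 C/5% CO2, pin-dosed with compound plus Ro20-1724 medium, held 30 min at room temperature, then given cAMP-d2 and anti-cAMP-cryptate; fluorescence was read after 1 h. Fifteen concentrations, triplicate.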

[17] = biological target: Estrogen receptor (Homo sapiens) (UniProt P03372); assay: qHTS assay to identify small molecule antagonists of the estrogen receptor alpha (ER-alpha) signaling pathway using the BG1 cell line in the presence of 0.1 nM 17-beta-estradiol (AID 1259244); also: potency is read from the fitted curve at half-maximal effect; nearly all actives have a fitted effect of over 50% in size
Estrogen receptor (Homo sapiens), sequence (P03372 whole entry, looked up): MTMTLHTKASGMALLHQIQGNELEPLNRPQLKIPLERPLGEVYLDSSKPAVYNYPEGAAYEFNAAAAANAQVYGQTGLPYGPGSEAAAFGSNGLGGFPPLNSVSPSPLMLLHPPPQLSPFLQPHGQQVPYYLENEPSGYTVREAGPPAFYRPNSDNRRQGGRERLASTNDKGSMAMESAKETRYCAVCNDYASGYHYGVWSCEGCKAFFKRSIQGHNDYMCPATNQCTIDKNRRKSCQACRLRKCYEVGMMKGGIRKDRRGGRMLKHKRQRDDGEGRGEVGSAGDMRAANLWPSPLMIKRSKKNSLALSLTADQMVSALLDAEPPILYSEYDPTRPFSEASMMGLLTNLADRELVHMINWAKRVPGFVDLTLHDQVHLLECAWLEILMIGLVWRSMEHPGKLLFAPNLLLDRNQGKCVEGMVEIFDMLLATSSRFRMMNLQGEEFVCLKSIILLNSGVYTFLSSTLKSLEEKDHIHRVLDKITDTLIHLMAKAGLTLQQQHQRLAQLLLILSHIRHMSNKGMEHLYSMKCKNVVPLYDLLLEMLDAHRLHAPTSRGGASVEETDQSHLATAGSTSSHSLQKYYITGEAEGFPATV
In short: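 Quantitative high-throughput screen in VM7Luc4E2 cells: compound plus 0.1 nM E2 (final), 22 h, 37C, 5% CO2; ONE-Glo added, 30 min room temperature, luminescence measured.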

SMILES | Potency [1] | Potency [2] | Potency [3] | Potency [4] | Potency [5] | outcome [6] | Potency [7] | Potency [8] | Potency [9] | Potency [10] | Potency [11] | Potency [12] | Potency [13] | Potency [14] | Potency [15] | outcome [16] | Potency [17] | viability change, negative = cytotoxic [7] | viability change, negative = cytotoxic [8] | activity change, negative = cytotoxicity [15]
CCOC(=O)C(C#N)=C(c1ccccc1)c1ccccc1 | inactive | inactive | inactive | inactive | inactive | inactive | inactive | inactive | inactive | inactive | inactive | 4.33 µM (active) and 5.31 µM (active) | inactive | inactive | inactive | inactive |  |  |  | 
CC(C)Oc1ccc2c(=O)c(-c3ccccc3)coc2c1 | inactive | inactive | inactive | inactive | 2.37 µM (active) | inactive | inactive | inactive |  | inactive |  |  |  |  | inactive | inactive |  |  |  | 
Clc1nc(Cl)c(Cl)c(Cl)c1Cl | inactive | inactive | inactive |  | inactive | inactive | inactive | inactive | inactive | inactive | inactive | inactive | 61.4 µM (active) | inactive | inactive | inactive |  |  |  | 
O=C(c1ccc(OCCN2CCCCC2)cc1)c1c(-c2ccc(O)cc2)sc2cc(O)ccc12 | inactive |  | 61.2 µM (active) and inactive | inactive | inactive | inactive | 24.4 µM (active) and 24.3 µM (active) and 11.9 µM (active) | 24.4 µM (active) and 30.6 µM (active) | inactive | 4.86 µM (active) and 2.73 µM (active) and 8.41 µM (active) |  |  | 61.2 µM (active) and 61.1 µM (active) and 26.6 µM (active) | 54.5 µM (active) and 34.4 µM (active) and 23.7 µM (active) | 54.5 µM (active) and 26.6 µM (active) |  |  |  |  | 
O=C(Nc1ccc([N+](=O)[O-])cc1Cl)c1cc(Cl)ccc1O | inactive |  | 2.17 µM (active) and 1.46 µM (active) | inactive | 969 nM (active) and 580 nM (active) | inactive | 68.6 µM (active) | 30.6 µM (active) | inactive |  |  |  | 1.93 µM (active) and 1.46 µM (active) | 8.63 µM (active) and 92 nM (active) | 2.17 µM (active) | inactive | 2.43 µM (active) and 1.64 µM (active) | -20.9% [at 19 µM] (inactive) | -21.1% [at 19 µM] (inactive) | -26.7% [at 19 µM] (inactive)
COc1ccc(C(=O)CC(=O)c2ccc(C(C)(C)C)cc2)cc1 | inactive and 75.6 nM (active) | inactive | inactive | inactive | inactive | inactive | inactive | inactive | inactive | inactive |  |  | 58.7 µM (active) and inactive | inactive | inactive | inactive |  |  |  | 
OC[C@H]1O[C@@H]2O[C@H]3[C@H](O)[C@@H](O)[C@@H](O[C@H]4[C@H](O)[C@@H](O)[C@@H](O[C@H]5[C@H](O)[C@@H](O)[C@@H](O[C@H]6[C@H](O)[C@@H](O)[C@@H](O[C@H]7[C@H](O)[C@@H](O)[C@@H](O[C@H]8[C@H](O)[C@@H](O)[C@@H](O[C@H]1[C@H](O)[C@H]2O)O[C@@H]8CO)O[C@@H]7CO)O[C@@H]6CO)O[C@@H]5CO)O[C@@H]4CO)O[C@@H]3CO | inactive | inactive | inactive | inactive | inactive | inactive | inactive | inactive | inactive | inactive |  |  | inactive | 61.3 µM (active) and inactive | inactive | inactive |  |  |  | 
CN(C)C(=N)N=C(N)N | inactive | inactive | inactive | inactive | inactive | inactive | inactive | inactive | inactive | inactive |  |  | inactive | inactive | inactive | inactive |  |  |  | 
